SMILES strings stand for the structures. The source made the active and inactive calls. How the calls were made is not given here.

In one test the target is Dual specificity protein kinase CLK1 (Homo sapiens) (UniProt P49759). Kind of test: ligand-induced CLK1 melting temperature shift – biophysical, recombinant human kinase, DSF (AID 382). The conditions noted are these: Recombinant CLK1, thermal shift (DSF), at 10 µM, protein 2 µM, buffer 10 mM HEPES, NaCl 150 mM, with 50 mM Arg/Glu, hits give high values.
Sequence of Dual specificity protein kinase CLK1 (Homo sapiens) (P49759 whole entry, looked up): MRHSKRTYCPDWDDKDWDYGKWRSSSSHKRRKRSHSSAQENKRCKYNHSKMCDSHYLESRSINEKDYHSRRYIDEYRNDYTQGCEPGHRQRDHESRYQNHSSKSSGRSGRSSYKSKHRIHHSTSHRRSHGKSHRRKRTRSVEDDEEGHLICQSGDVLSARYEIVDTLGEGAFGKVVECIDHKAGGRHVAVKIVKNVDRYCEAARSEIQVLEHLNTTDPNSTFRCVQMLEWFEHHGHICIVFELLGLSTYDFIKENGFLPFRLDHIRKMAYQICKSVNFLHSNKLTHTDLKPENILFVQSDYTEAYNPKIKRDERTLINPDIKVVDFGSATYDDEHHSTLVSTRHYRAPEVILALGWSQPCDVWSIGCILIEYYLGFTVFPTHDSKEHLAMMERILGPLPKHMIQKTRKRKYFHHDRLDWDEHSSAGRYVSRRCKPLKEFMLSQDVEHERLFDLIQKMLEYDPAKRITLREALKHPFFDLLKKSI
Turning to `Nc1nc(Nc2ccc(S(N)(=O)=O)cc2)nn1C(=S)Nc1c(F)cccc1F`, the Tm shift is 11.8 Celsius (active).

`CC(C)[C@@H](CO)Nc1ccc2ncc(-c3ccc(C#N)cc3)n2n1`: the Tm shift was 5.84 Celsius (active).

For `CCN1/C(=C/C(C)=O)Sc2ccc(OC)cc21`, the Tm shift is 6.91 Celsius (active).

Staying with this test, now noted: Recombinant CLK1, thermal shift (DSF), at 10 µM, protein 2 µM, buffer 10 mM HEPES, pH 7.5, NaCl 150 mM, hits give high values.
As to `c1csc(-c2cnc3ccc(NCC4CC4)nn23)c1`, the Tm shift is 3.52 Celsius (active).

Regarding `CC(C)c1ccc(Nc2ccn3ncc(-c4ccsc4)c3n2)cc1`, the Tm shift is 4.63 Celsius (active).

For `Clc1cccc(Nc2ccn3ncc(-c4ccsc4)c3n2)c1`, the Tm shift was 3.45 Celsius (active).

In the case of `Nc1ncc(-c2ccncc2)nc1NC1CCCCC1`, the Tm shift is 3.7 Celsius (active).

The same test, now with this note: Recombinant CLK1, thermal shift (DSF), at 10 µM, protein 2 µM, buffer 10 mM HEPES, pH 7.5, NaCl 150 mM, with 50 µM L-Arg/L-Glu (1:1), hits give high values.
In the case of `CC(C)[C@@H](CO)Nc1ccc2ncc(-c3cccc(O)c3)n2n1`, the Tm shift was 4.2 Celsius (active).

For `CCC(CO)Nc1ccc2ncc(-c3cccc(C(C)=O)c3)n2n1` (stereo not drawn), the Tm shift is 6.1 Celsius (active).

With `OCC1=C(O)C(O)[C@@H](N2CNc3cc(Cl)c(Cl)cc32)O1` (stereo partly drawn), the Tm shift was 3.1 Celsius (active).

As for `CCC(CO)Nc1ccc2ncc(-c3ccc(C(=O)O)cc3)n2n1` (stereo not drawn), the Tm shift is 4.8 Celsius (active).

Turning to `Oc1cccc(-c2cnc3ccc(NCC4CC4)nn23)c1`, the Tm shift is 3.9 Celsius (active).

With `CCN(CC)CCNC(=O)c1c(C)[nH]c(/C=C2\C(=O)Nc3ccc(Cl)cc32)c1C`, the Tm shift was 6.6 Celsius (active).

Turning to `Fc1cccc(-c2cnc3ccc(NC4CCOCC4)nn23)c1`, the Tm shift was 4.5 Celsius (active).

Regarding `COCCNc1ccc2ncc(-c3cccc(Cl)c3)n2n1`, the Tm shift is 3.6 Celsius (active).

Regarding `CCCCc1c(-c2ccc(O)cc2)[nH]c2nccnc12`, the Tm shift is 3.5 Celsius (active).

As for `N#Cc1ccc(-c2cnc3ccc(NC4CCOCC4)nn23)cc1`, the Tm shift was 7.2 Celsius (active).

As for `c1cncc(-c2cnc3ccc(NC4CCOCC4)nn23)c1`, the Tm shift was 3.3 Celsius (active).

The values are drawn from PubChem BioAssay AID382 (SGCOxCompounds, 2006).
